G9a block – blocks human histone lysine methyltransferase G9a. G9a H3K9 monomethylation, AlphaScreen, 2 h. Potency, µM (series often up to 102 µM), without a hit: top-dose activity, negative = inhibition, most hits filed as inhibitors. Q96KQ7. AID 504332. hit rate 8.8% among 350,000; note: % is set by controls: 0 for no effect and ±100 for the full control effect; nearly all actives have a fitted effect of over 75% in size
Target sequence (Q96KQ7 913-1193 limits assumed): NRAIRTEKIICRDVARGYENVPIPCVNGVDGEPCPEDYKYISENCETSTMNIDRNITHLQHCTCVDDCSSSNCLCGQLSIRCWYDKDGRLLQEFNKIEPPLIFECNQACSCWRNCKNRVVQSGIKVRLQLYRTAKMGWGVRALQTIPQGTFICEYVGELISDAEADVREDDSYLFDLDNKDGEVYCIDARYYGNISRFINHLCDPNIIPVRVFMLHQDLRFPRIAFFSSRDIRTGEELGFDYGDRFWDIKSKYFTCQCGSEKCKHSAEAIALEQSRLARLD
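Compounds were preincubated with 20 nM G9a for 15 min, after which biotinylated H3K9 peptide (500 nM) and SAM (20 uM) started a 2 h room-temperature reaction. Monomethylated product was quantified by antibody-based AlphaScreen chemiluminescence.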
HP1b binding inh – inhibitors of HP1-beta chromodomain binding to methylated histone tails | Potency, µM (titrated, usually from 114 µM), for inactives: at the top dose activity change, negative = inhibition, hits mostly inhibitors | P83916 | AlphaScreen HP1-beta / biotin-H3K9me3 peptide binding | AID 540317 | hit rate 0.56% among 390,000; note: nearly all actives have a fitted effect of over 70% in size
Target sequence (P83916 whole entry, looked up): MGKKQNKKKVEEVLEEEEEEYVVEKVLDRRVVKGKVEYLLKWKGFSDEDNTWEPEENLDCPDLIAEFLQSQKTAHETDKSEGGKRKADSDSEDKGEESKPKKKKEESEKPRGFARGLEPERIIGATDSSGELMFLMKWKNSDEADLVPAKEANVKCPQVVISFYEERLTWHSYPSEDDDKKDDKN
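AlphaScreen: HP1-beta (50 nM) preformed 30 min with biotin-H3(1-18)K9me3 peptide (50 nM) in PBS pH 7.4, 0.01% Tween-20. Compound added for 30 min at RT, then streptavidin donor/nickel chelate acceptor beads (10 ug/mL) for 30 min.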
JMJD2A Tudor inh – JMJD2A Tudor domain (human) inhibition. O75164. Potency, µM (highest dose often 114 µM), without a hit: at the highest dose activity change, negative = inhibition, usual class: inhibitors. AlphaScreen JMJD2A-Tudor / H3K4me3 peptide binding. hit rate 4.4% among 390,000; note: % is set by controls: 0 for no effect and ±100 for the full control effect; nearly all actives have a fitted effect of over 50% in size
BAZ2B block – inhibitors of human BAZ2B bromodomain; Potency, µM (titrated, usually from 114 µM), for inactives: top-dose activity change, negative = inhibition, hits mostly inhibitors; AlphaScreen BAZ2B-H3K14Ac peptide displacement; AID 504333; hit rate 4.4% among 360,000; Q9UIF8; note: % is set by controls: 0 for no effect and ±100 for the full control effect; nearly all actives have a fitted effect of over 60% in size
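In this displacement format the biotinylated H3(5-23) peptide acetylated at Lys14 serves as ligand at 50 nM, with BAZ2B at 50 nM in PBS pH 7.4 containing 0.01% Tween-20. Donor and acceptor beads are 10 ug/mL final.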
Sfp inh – Sfp phosphopantetheinyl transferase inhibition | Potency, µM, for inactives: largest response in the series, negative = inhibition, most hits filed as inhibitors | AID 1490 | hit rate 3.5% among 310,000 | Biochemical Sfp PPTase activity, qHTS;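 note: the enzyme is Sfp with the accession as filed and its product quenches rhodamine fluorescence; 0% = enzyme reaction without inhibitor and -100% = no enzyme wells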
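With Hepes-Na pH 7.6 buffer containing 10 mM MgCl2, Sfp (15 nM) modified BHQ-2-YbbR (12.5 uM) using rhodamine-CoA (5 uM). Two reads 30 minutes apart at 525/598 nm yielded each well's rate.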
* hit, by the source's call; ! = a repeat was not active; [ ] = remark or other dose. Only some compounds are listed: those with a hit (about 12% of all), similar ones and a draw of the others. Calls come from the whole dose curve; as a rule, active = well fitted curve in the direction sought with a large enough effect; inconclusive = small, poorly fitted or top-dose-only effect, or another doubt; inactive = no such curve, though single readings can be large; an effect the other way counts as inactive or inconclusive. Potency is the fitted concentration of half-maximal effect.

What do the screens show for `COc1ccc(-n2c(Cc3ccccc3)nnc2SCc2ccc([N+](=O)[O-])cc2)cc1`?
G9a block: 50µM*; HP1b binding inh: -14%; JMJD2A Tudor inh: inconclusive; BAZ2B block: inconclusive; Sfp inh: -15%

How did Nc1ccc2nn(-c3cccc4ccccc34)nc2c1 do in these assays?
G9a block: 17%[59 µM]; HP1b binding inh: -35%; JMJD2A Tudor inh: -14%[57.1 µM]; BAZ2B block: inconclusive; Sfp inh: -3%

How did CCC(OCC(O)CN1CCCCC1)c1ccccc1 (centres undefined) do in these assays?
G9a block: 9%; HP1b binding inh: 83%; JMJD2A Tudor inh: 3%; BAZ2B block: -22%; Sfp inh: 8%

What do the screens show for `OC[C@H]1O[C@@](CO)(O[C@H]2O[C@H](CO)[C@@H](O)[C@H](O)[C@H]2O)[C@@H](O)[C@@H]1O`?
G9a block: -4%[12.7 µM]; Sfp inh: 13%

Results for COc1ccc(C)cc1S(=O)(=O)Nc1cccc(-c2ccc(N3CCC(C)CC3)nn2)c1 ?
G9a block: 7%[59 µM]; HP1b binding inh: 15%[57 µM]; JMJD2A Tudor inh: -9%; BAZ2B block: -2%

What do the screens show for `CC(Sc1nc(C(C)(C)C)cc(-c2ccccc2)c1C#N)C(=O)Nc1ccccc1` (centres undefined)?
G9a block: 7.9µM*; HP1b binding inh: inconclusive; JMJD2A Tudor inh: -1%[57.1 µM]; BAZ2B block: 8%; Sfp inh: 14µM*

How did Cc1ccc(N2CC(C(=O)OCC(=O)c3ccc([N+](=O)[O-])cc3)CC2=O)cc1 (centres undefined) do in these assays?
G9a block: inconclusive; HP1b binding inh: 16%; JMJD2A Tudor inh: -13%; BAZ2B block: -2%; Sfp inh: -6%

How did CCSC1=N/C(=C\c2ccc3c(c2)OCO3)C(=O)S1 do in these assays?
G9a block: 13%[59 µM]; HP1b binding inh: 182%; JMJD2A Tudor inh: 26%; BAZ2B block: 85%; Sfp inh: -23%

What do the screens show for `OC/C=C/c1ccc(O)c(O)c1`?
Sfp inh: 1%

Results for Cc1cc(S(=O)(=O)NCC(c2ccc(F)cc2)N2CCN(C)CC2)ccc1F (centres undefined) ?
G9a block: inconclusive; HP1b binding inh: -10%; JMJD2A Tudor inh: -17%; BAZ2B block: 10%

How did O=C1N[C@H](Cc2ccccc2)COC(=O)[C@H](Cc2ccc(F)cc2)CC/C=C/C[C@@H]1CC(=O)N(CCO)Cc1ccccc1 do in these assays?
HP1b binding inh: -8%; JMJD2A Tudor inh: -34%

What do the screens show for `COC(=O)C1=C(C(=O)OC)[C@@H]2N(C)c3ccc(OC)cc3[C@@]23C[C@@H](C(=O)OC)N(S(=O)(=O)c2ccc4c(c2)OCCN4C)C3=N1`?
Sfp inh: 2%

Results for CC(C)c1ccc(C2CC(=O)N3CN(C)CSC3=C2C#N)cc1 (centres undefined) ?
G9a block: 1.6µM*; HP1b binding inh: inconclusive; JMJD2A Tudor inh: inconclusive; BAZ2B block: -33%; Sfp inh: 4.5µM*

Results for Cc1ccc(CNC(=O)CCCCn2c(=O)c3ccccc3n(Cc3ccc(C)cc3)c2=O)cc1 ?
G9a block: 5%[59 µM]; HP1b binding inh: 27%; JMJD2A Tudor inh: -10%; BAZ2B block: 0%

What do the screens show for `CCOc1cc(CNCCc2ccc(S(N)(=O)=O)cc2)cc(Cl)c1OCc1ccccc1`?
G9a block: -47%; HP1b binding inh: 38%; JMJD2A Tudor inh: -35%; BAZ2B block: inconclusive; Sfp inh: 3.5µM*

Results for C/C(CC(C)(C)c1ccccc1)=N\NS(=O)(=O)c1ccccc1 ?
G9a block: 25µM*; HP1b binding inh: 39%; JMJD2A Tudor inh: -7%; BAZ2B block: -22%; Sfp inh: 9%

How did CCOC(=O)c1c(NC(=O)c2cc(C(C)C)on2)sc(C)c1C do in these assays?
G9a block: 20µM*; HP1b binding inh: -1%; JMJD2A Tudor inh: 15%; BAZ2B block: -4%

What do the screens show for `FC(F)(F)c1ccc2c(c1)n(Cc1ccccc1)c1[n+]2CCCCC1`?
G9a block: 28µM*; HP1b binding inh: 9%; JMJD2A Tudor inh: inconclusive; BAZ2B block: inconclusive; Sfp inh: -38%

How did O=[N+]([O-])c1cc(Cl)c(O)c2ncccc12 do in these assays?
G9a block: 25µM*; HP1b binding inh: inconclusive; JMJD2A Tudor inh: 22µM*; BAZ2B block: 20µM*; Sfp inh: -40%

What do the screens show for `CN(C)c1oc(-c2ccccc2[N+](=O)[O-])nc1C#N`?
G9a block: 7.1µM*; HP1b binding inh: inconclusive; JMJD2A Tudor inh: 16µM*; BAZ2B block: -38%; Sfp inh: 10µM*

How did CCC1CCCCN1C(=O)Cn1c(=O)cc(C(F)(F)F)c2c(C)nn(C)c21 (centres undefined) do in these assays?
G9a block: 29%[59 µM]; HP1b binding inh: 11%; JMJD2A Tudor inh: -3%; BAZ2B block: -6%

Results for CC(C)(C)C(=O)Nc1c2c(nn1-c1ccc(F)cc1)CSC2 ?
G9a block: 63%[59 µM]; HP1b binding inh: 14%[57 µM]; JMJD2A Tudor inh: -14%; BAZ2B block: -12%; Sfp inh: 19%

Results for O=C(O)c1ccc2c(c1)C(=O)N([C@H](Cc1ccc(F)cc1)C(=O)O)C2=O ?
G9a block: -4%[12.7 µM]; JMJD2A Tudor inh: -18%; BAZ2B block: -2%; Sfp inh: 6%

What do the screens show for `Cc1cccc(C)c1OCC(=O)Nc1ccccc1N1CCCCC1`?
G9a block: 120%; HP1b binding inh: 87%; JMJD2A Tudor inh: 54%; BAZ2B block: 9%; Sfp inh: -6%

What do the screens show for `C=C(C)C(=O)OCCCCCCOc1ccc(C(=O)O)cc1`?
G9a block: 10%[12.7 µM]; HP1b binding inh: inconclusive; JMJD2A Tudor inh: 11µM*; BAZ2B block: inconclusive; Sfp inh: 6%

How did NS(=O)(=O)c1ccc(-c2ccc(/C=C3\SC(=S)N(C4CCS(=O)(=O)C4)C3=O)o2)cc1 (centres undefined) do in these assays?
G9a block: inconclusive; HP1b binding inh: 12%; JMJD2A Tudor inh: -20%; BAZ2B block: -28%; Sfp inh: inconclusive

Results for COc1ccc(NC(=O)COc2ccc(-c3nn(C)c(=O)c4ccccc34)cc2)cc1 ?
G9a block: 3%; HP1b binding inh: -6%; JMJD2A Tudor inh: 45µM*!; BAZ2B block: -9%; Sfp inh: 18%

How did C=CCn1c(SCC(=O)O)nnc1-c1ccc(C(C)(C)C)cc1 do in these assays?
G9a block: 32µM*; HP1b binding inh: 54%; JMJD2A Tudor inh: 0%; BAZ2B block: -2%; Sfp inh: 6%

Results for O=C(Nc1nnc(SCCN2CCOCC2)s1)C1CC(=O)N(c2ccc(F)cc2)C1 (centres undefined) ?
G9a block: 45µM*; HP1b binding inh: 23%; JMJD2A Tudor inh: -24%; BAZ2B block: -30%; Sfp inh: -21%

What do the screens show for `O=C(CN1CCOCC1)Nc1nc2ccc([N+](=O)[O-])cc2s1`?
G9a block: -46%; HP1b binding inh: 30%; JMJD2A Tudor inh: 10µM*; BAZ2B block: -27%; Sfp inh: -3%

What do the screens show for `COC(=O)c1ccccc1NC(=O)c1cn2c3c(ccc(Cl)c3c1=O)OC(C)C2` (centres undefined)?
G9a block: -1%[59 µM]; HP1b binding inh: 26%; JMJD2A Tudor inh: -2%; BAZ2B block: 4%

High-throughput results from PubChem.
